Shown are actives, neighbours in structure and some others; about 6.6% of the full set was active somewhere.
RGS4 inhibitor: Inhibitors of Regulator of G Protein Signaling (RGS) 4: qHTS; Regulator of G-protein signaling 4 (Homo sapiens), P49798; Transcreener GDP fluorescence polarization, RGS4-accelerated GTP hydrolysis; Potency, µM (series often up to 114 µM), for the others: top-dose activity change, negative = inhibition, actives largely listed as inhibitors; 390,000 compounds, 0.039% hits; AID 504845, 2011; further: on the % scale 0 is the no-effect control and ±100 the full control effect; nearly all actives have a fitted effect of over 75% in size
Target sequence (P49798 whole entry, looked up): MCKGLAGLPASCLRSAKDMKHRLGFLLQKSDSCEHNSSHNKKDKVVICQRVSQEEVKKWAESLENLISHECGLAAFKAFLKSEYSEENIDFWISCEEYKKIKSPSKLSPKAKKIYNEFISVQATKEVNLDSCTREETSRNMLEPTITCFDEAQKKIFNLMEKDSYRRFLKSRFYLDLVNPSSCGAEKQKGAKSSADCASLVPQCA
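MLSMR compounds (23 nl, pin-transferred) preincubated 10 min at room temperature with a 500nM (2x) first reagent, then RGS4 at 900nM (2x) plus Transcreener GDP mix added; fluorescence polarization (620/688 nm) read before and after 90 min at 30 °C.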
MCF10A rereplic: A quantitative high throughput screen for small molecules that induce DNA re-replication in MCF 10a normal breast cells; MCF 10A DNA re-replication, Hoechst nuclear intensity, 48 h; Potency, µM (top dose mostly 46.1 µM), for inactives: at the highest dose activity, positive = re-replication, usual class: activators; 350,000 compounds, 2.9% hits; further: % of control where 0% means no effect; nearly all actives have a fitted effect of over 50% in size
KB-V1 MDR tox: qHTS assay for MDR1-selective chemotherapeutics: Primary screen using the drug-selected MDR subline cells KB-V1; KB-V1 MDR cells viability, CellTiter-Glo, 72 h; Potency, µM (highest dose often 46.1 µM), most hits filed as cytotoxic; 400,000 compounds, 3.4% hits; AID 1347076, 2019; further: on the % scale 0 is the no-effect control and ±100 the full control effect; nearly all actives have a fitted effect of over 60% in size
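qHTS viability screen in drug-selected KB-V1 MDR cells: 72 h compound treatment at 37 degrees C, ATP luminescence end point.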
KB-3-1 cytotox: qHTS assay for MDR1-selective chemotherapeutics: Primary screen using the parental adenocarcinoma cell KB-3-1 | KB-3-1 viability, CellTiter-Glo ATP luminescence, 72 h | Potency, µM (top dose mostly 46.1 µM), usual class: cytotoxic | 400,000 compounds, 1.4% hits | AID 1347075, 2019; further: on the % scale 0 is the no-effect control and ±100 the full control effect; nearly all actives have a fitted effect of over 60% in size
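72 h, 37 °C compound treatment of KB-3-1 parental cells; CellTiter-Glo added, 10 min, luminescence read. Data corrected against DMSO-only plates and normalized before curve fitting.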
PTAP TSG101 blk: qHTS Assay for Iinhibitors of HIV-1 Budding by Blocking the Interaction of PTAP/TSG101; 340,000 tested, under 10 active; Fluorescence polarization, FITC-PTAP peptide / Tsg101 binding; Potency, µM (series often up to 115 µM), without a hit: at the highest dose activity change, negative = inhibition, actives largely listed as inhibitors; Tumor susceptibility gene 101 protein (Homo sapiens), Q99816; AID 493005, 2010; active means well fitted inhibition curve with a large enough effect in the main read-out, with a control signal flat, not every such curve was filed as active; inconclusive means small, poorly fitted or top-dose-only effect, or effect the other way, or a change in a side signal; inactive means no such curve, though single readings can be large or run the other way; further: % of control where 0% means no effect
Target sequence (Q99816 whole entry, looked up): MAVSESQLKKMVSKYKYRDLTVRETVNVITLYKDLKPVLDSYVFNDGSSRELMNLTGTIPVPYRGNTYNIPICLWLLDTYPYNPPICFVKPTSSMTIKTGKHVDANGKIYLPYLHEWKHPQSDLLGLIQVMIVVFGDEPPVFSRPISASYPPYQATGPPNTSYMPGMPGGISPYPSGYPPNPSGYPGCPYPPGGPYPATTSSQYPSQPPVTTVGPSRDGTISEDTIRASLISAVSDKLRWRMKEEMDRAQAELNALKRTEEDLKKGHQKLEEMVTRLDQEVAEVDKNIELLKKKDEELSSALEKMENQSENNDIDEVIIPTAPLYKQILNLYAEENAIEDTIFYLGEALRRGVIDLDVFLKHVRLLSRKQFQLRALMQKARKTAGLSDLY
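Fluorescence anisotropy tracks displacement of a FITC-tagged PTAP peptide (50 nM) from the Tsg101 binding domain (10 uM), following a 20 min room-temperature incubation at pH 7.5.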
SW480 rereplic: A quantitative high throughput screen for small molecules that induce DNA re-replication in SW480 colon adenocarcinoma cells; SW480 DNA re-replication, Hoechst DNA content imaging, 48 h; Potency, µM (top dose mostly 46.1 µM), without a hit: at the top dose re-replication activation, most hits filed as activators; 340,000 compounds, 1.8% hits; AID 624297, 2012; further: % of control where 0% means no effect; nearly all actives have a fitted effect of over 55% in size
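SW480 cells exposed to compounds for 48 hr at 37 C, 5% CO2, then Hoechst-stained 40 min. Nuclear DNA content imaged by fluorescence scanning (405 nm excitation, 500-530 nm emission); re-replication scored as increased high-intensity nuclei.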
Numbers without * were called inactive; i = inactive; ? = inconclusive; . = no result given; ! = a repeat was not active; [ ] = another dose, or the depositor's remark. Unless noted, the call rests on the fitted dose curve; in most records, active means well fitted curve in the direction sought with a large enough effect; inconclusive means small, poorly fitted or top-dose-only effect, or another doubt; inactive means no such curve, though single readings can be large; an effect the other way counts as inactive or inconclusive. Potency means the concentration at half of the fitted maximal effect.

SMILES | RGS4 inhibitor | MCF10A rereplic | KB-V1 MDR tox | KB-3-1 cytotox | PTAP TSG101 blk | SW480 rereplic
CC(=O)c1cccc(NS(=O)(=O)c2ccc3c(c2)oc(=O)n3C)c1 | -42.4% | 1.3% | 16.4µM* | ? | -5.9% | -2.9%
c1ccc(-c2nnsc2-c2ccccc2)cc1 | 7.5% | 4.1% | i | i | -1.6% | -22.6%
Cc1ccc(S(=O)(=O)Nc2ccc3nc(C)oc3c2)cc1 | -18.6% | 9.9% | 2.91µM* | ? | -9.6% | 0.4%
CS(=O)(=O)N1CCN(c2ccc(NC(=O)c3ccc([N+](=O)[O-])o3)cc2)CC1 | -9.4%[56.9 µM] | 2.06µM* | 18.4µM* | i | -0.4% | -77.5%
Cc1c(C(=O)OC2CCCC2)[nH]c2c1C(=O)CC(c1ccco1)C2 (configuration not stated) | -37.3% | ? | 0.581µM* | 0.517µM* | -1.4% | ?
CCOc1ccc(C(C)C)cc1S(=O)(=O)Nc1ccc(Cl)cn1 | 3.2% | 1.0% | i | i | -0.6% | 2.9%
COc1cccc(-c2cc(C(=O)N3CC4(C)CC3CC(C)(C)C4)no2)c1 (configuration not stated) | 20.7% | ? | 14.6µM* | i | . | 0.3%
Cc1ccc(NC(=O)C2CCCN(c3ncnc4c3nc3n4CCCCC3)C2)c(Br)c1 (configuration not stated) | -16.6% | . | i | i | . | .
COc1ccc(C2=CC(=O)C[C@H](COCc3ccccc3)N(C(=O)OC(C)(C)C)O2)cc1 | 30.9% | 23.1µM* | i | i | -3.9% | -5.9%
COc1ccc(CNC(=O)C(c2ccc(C)o2)N(Cc2cccs2)C(=O)Cc2cccs2)cc1 (configuration not stated) | -14.8% | ? | 14.6µM* | ? | -0.6% | 21.0%
Cc1ccc(-c2cc(C(=O)NCc3cccnc3)no2)cc1 | -16.0% | 1.6% | 16.4µM* | i | -9.4% | -3.7%
CC[n+]1c(/C=C/C=C/N(C(C)=O)c2ccccc2)sc2cc(OC)ccc21 | ? | -101.6% | 13µM* | 3.26µM* | ? | ?
COc1ccc(N2CCN(C(CNC(=O)C(=O)NCCc3ccccc3)c3cccnc3)CC2)cc1 (configuration not stated) | -6.1% | . | i | i | . | .
COc1cc(C(=O)NCCOc2cc(C)cc(C)c2)cc(OC)c1OC | 15.7% | 20.6µM* | 5.8µM* | 4.61µM* | -6.3% | 7.31µM*
COC(=O)[C@@]12C[C@@H](CC(=O)NCCc3ccccc3OC)C(=O)N(Cc3cccc4ccccc34)C1=CCC(C)(C)C2 | . | . | 23.1µM* | ? | . | .
COc1cc(/C=C/c2cc[n+](C)c3ccccc23)cc(OC)c1OC | . | . | i | ? | . | .
CCCCNc1c(-c2ccc(OC)c(SC(C)CC)c2)nc2cnccn12 (configuration not stated) | -17.8% | ? | ? | ? | -9.6% | ?
COc1ccc(-c2cn3nc(SCC(=O)Nc4cccc(C)c4C)ccc3n2)cc1 | -2.2% | . | ? | i | . | .
Cc1ccc(S(=O)(=O)c2nc(-c3ccccc3Cl)oc2N(C)C)cc1 | -10.2% | 12.1% | 10.3µM* | 18.4µM* | -4.3% | ?
NC(=S)c1cc2ccc(O)cc2oc1=O | -25.9% | 20.6µM* | i | i | -2.7% | 10.3µM*
Cc1cc(C)nc(NN=C(c2ccccc2)c2ccccc2)n1 | -14.5% | ? | i | i | 2.5% | 10.3µM*
O=C(CCCn1c(=O)c2ccccc2n(CC(=O)Nc2cccc(Cl)c2)c1=O)NCc1ccc2c(c1)OCO2 | -3.9% | . | i | i | . | .
COc1ccc(-c2nc3ccccc3c(=O)n2NC(=O)Cc2ccccc2)cc1 | -5.9% | 2.1% | 14.6µM* | i | -2.9% | -7.9%
O=S(=O)(c1ccc(Cl)c(Cl)c1)c1snnc1-c1ccccc1 | -29.9% | 4.61µM* | ? | 5.17µM* | 0.4% | 1.3µM*
CC(C)C(=O)Nc1nnc2n1CCS2 | -10.4% | . | i | i | . | .
SMILES | RGS4 inhibitor | MCF10A rereplic | KB-V1 MDR tox | KB-3-1 cytotox | PTAP TSG101 blk | SW480 rereplic
CCOC(=O)c1c(NC(=O)c2ccccc2)sc2c1CCc1ccccc1-2 | ? | 20.6µM* | i | i | -1.5% | ?
COc1ccc(/C=N/OCC(=O)N2CC3(C)CC2CC(C)(C)C3)cc1OC (configuration not stated) | -4.5% | -2.0% | 16.4µM* | i | -5.2% | -4.6%
O=C(Nc1ccccc1)N1CCCC(c2nc(-c3cccs3)no2)C1 (configuration not stated) | -11.8% | -0.1% | 11.6µM* | i | -6.6% | -4.2%
Cc1cccc(NC(=O)c2ccc3snnc3c2)c1C | -15.5% | . | ? | i | . | .
CC1=C(C(=O)Nc2ccc(C)cc2C)C(c2ccc(O)cc2)n2nnnc2N1 (configuration not stated) | 16.8% | . | i | i | . | .
C=C(C)C1CC=C(C)CC1 (configuration not stated) | . | -0.5% | . | . | . | -0.5%
CC1(C)CC(N2CCN(Cc3ccccc3)CC2)=CC(=[N+]2CCCCC2)C1 | -8.9% | -31.1% | i | 1.46µM* | -5.1% | -37.7%
COc1ccc2nc(C)cc(Nc3ccccc3O)c2c1 | -90.9%[56.9 µM] | -9.2% | ? | i | -0.6% | 3.9%
Cc1ccc(C2CC(=O)N(Cc3ccc(F)cc3)c3c2c(C)nn3-c2nc(C)cc(C)n2)cc1 (configuration not stated) | -5.9% | . | i | i | . | .
Cc1cc(C)c(NC(=O)CCC(=O)N2Cc3ccccc3Oc3ncccc32)c(C)c1 | 2.5% | . | i | i | . | .
Cc1ccc(-c2nnc(SCC(=O)NCCC(C)C)nc2-c2ccc(C)cc2)cc1 | 19.3% | . | i | i | . | .
COC(=O)c1c(NC(=O)CCS(=O)(=O)c2ccccc2)sc2c1CCN(C)C2 | -12.9% | ? | . | . | 2.0% | ?
C#CCOc1ccc(C2C(C(=O)OC)=C(C)NC3=C2C(=O)c2ccccc23)cc1OCC (configuration not stated) | -40.1% | . | i | i | . | .
CCN1Cc2c(/C=C/c3ccccc3)nc3ccc(OC)cc3c2N(c2cccc(Cl)c2)C1 | 1.2% | 25.9µM* | i | ? | -5.4% | 27.6%
Cc1ccc(S(=O)(=O)Nc2cc(Cl)c3oc4c(c3c2)CCCC4)cc1 | 22.8% | . | i | ? | . | .
Cc1ccc(-c2nnc(-c3ccc4ccccc4c3)o2)cc1 | -25.3% | 6.51µM* | i | ? | -2.2% | ?
CCn1c(C(=O)Nc2ccccc2C(=O)OC)cc2sc(Cl)cc21 | -9.6% | . | i | i | . | .
COc1ccc(Cn2c(O)c(/C=N/NC(=O)c3cccnc3)c3ccccc3c2=O)cc1 | -18.1% | ? | i | i | 15.0% | ?
